# Source: PubChem
# G9a block = inhibitors of human histone lysine methyltransferase G9a; G9a H3K9 monomethylation, AlphaScreen, 2 h; Q96KQ7; 350,000 tested, 8.8% active; AID 504332; Potency, µM (highest dose often 102 µM), inactives show at the top dose activity, negative = inhibition, actives largely listed as inhibitors; note: potency is the fitted concentration of half-maximal effect; % is set by controls: 0 for no effect and ±100 for the full control effect; nearly all actives have a fitted effect of over 75% in size
#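 G9a (20 nM) preincubated 15 min RT with compounds, then 500 nM biotinylated H3K9 peptide and 20 uM SAM added; 2 h RT reaction. Monomethyl-H3K9 product detected by AlphaScreen with anti-H3K9me1 antibody, streptavidin donor and anti-rabbit IgG acceptor beads.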
# PLK1 PBD block = inhibitors of human PLK1 polo-box domain binding | P53350 | AID 720504 | Plk1 PBD binding of FITC phosphopeptide, fluorescence polarization | Potency, µM, for inactives: max response, negative = inhibition, usual class: inhibitors | 360,000 tested, 2.8% active; note: potency is the fitted concentration of half-maximal effect; series mostly up to about 57 µM; % is set by controls: 0 for no effect and ±100 for the full control effect; nearly all actives have a fitted effect of over 65% in size
# PI5P4Ka inh = PI5P4K alpha (human) kinase inhibition | PI5P4Kalpha enzyme, ADP-Glo luminescence, 60 min; stronger effect = lower value | AID 652105 | 330,000 tested, 1.2% active | P48426 | max response, %; active = max response of -50% or lower; inconclusive = between -30% and -50%; inactive = -30% or higher; note: value at the top dose of about 77 µM; % is set by controls: 0 for no effect and ±100 for the full control effect
#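 Human PI5P4Kalpha with substrate in 0.038 M HEPES pH 7.4, 0.28 mM EGTA, 0.1% CHAPS, 5% DMSO; reaction started with 5 microM ATP (final), 60 min at room temperature. ADP formed read by ADP-Glo luminescence.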
# HP1b chromo inh = HP1-beta chromodomain-methylated histone interaction inhibition; 390,000 tested, 0.56% active; AlphaScreen HP1-beta / biotin-H3K9me3 peptide binding; Potency, µM (highest dose often 114 µM), without a hit: at the top dose activity change, negative = inhibition, most hits filed as inhibitors; note: potency is the fitted concentration of half-maximal effect; nearly all actives have a fitted effect of over 70% in size
#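 HP1-beta protein (50 nM final) preincubated 30 min at room temperature with biotinylated H3(1-18)K9me3 peptide (50 nM) in PBS pH 7.4, 0.01% Tween-20, then compound added for 30 min. AlphaScreen streptavidin donor/nickel chelate acceptor beads (10 ug/mL final), 30 min dark, luminescence read.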
# JMJD2A Tudor = inhibitors of human JMJD2A Tudor domain | O75164 | Potency, µM (doses to about 114 µM), for the others: at the top dose activity change, negative = inhibition, usual class: inhibitors | 390,000 tested, 4.4% active | AlphaScreen JMJD2A-Tudor / H3K4me3 peptide binding; note: potency is the fitted concentration of half-maximal effect; % is set by controls: 0 for no effect and ±100 for the full control effect; nearly all actives have a fitted effect of over 50% in size
# BAZ2B block = inhibitors of human BAZ2B bromodomain; Q9UIF8; AlphaScreen BAZ2B-H3K14Ac peptide displacement; Potency, µM (doses to about 114 µM), for the others: top-dose activity change, negative = inhibition, hits mostly inhibitors; 360,000 tested, 4.4% active; AID 504333; note: potency is the fitted concentration of half-maximal effect; % is set by controls: 0 for no effect and ±100 for the full control effect; nearly all actives have a fitted effect of over 60% in size
#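 BAZ2B (50 nM) with biotin-H3(5-23)K14Ac peptide (50 nM) in PBS pH 7.4, 0.01% Tween-20, preformed 30 min, then compound 30 min at room temperature; top concentration 110uM. AlphaScreen streptavidin donor/nickel chelate acceptor beads (10 ug/mL final), 20 min dark, signal read.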
# Starred values were filed as active, the others as inactive; ? = inconclusive; . = no result shown; [ ] = dose if it differs, or a comment. Most compounds without a hit are left out; they make up all but 12% or so of the library. Unless noted, calls come from the whole dose curve; as a rule, active = well fitted curve in the direction sought with a large enough effect; inconclusive = small, poorly fitted or top-dose-only effect, or another doubt; inactive = no such curve, though single readings can be large; an effect the other way counts as inactive or inconclusive.
SMILES,G9a block,PLK1 PBD block,PI5P4Ka inh,HP1b chromo inh,JMJD2A Tudor,BAZ2B block
CN(C(=O)NCc1noc2ccccc12)c1cccc(Cl)c1,-4%[59 µM],.,.,33%,-14%,-14%
Cc1cccc(N2CCN(C(=O)NCc3ccc(F)cc3)CC2)c1C,-8%,30µM*,-10,26%,?,10%
COc1cccc(Cn2c(CNC(=O)c3cc([N+](=O)[O-])ccc3Cl)nc3cccnc32)c1,45%[59 µM],.,.,8%[57 µM],-26%,-27%
CC1=CC2=NC(=O)/C(=C\c3cccn3CCOc3cc(C)cc(C)c3)C(=N)N2O1,40µM*,0%,5,-10%,?,?
CCOC(=O)/C(C)=C1\NC(C)(C)Cc2ccccc21,2.5µM*,73%,-66*,25µM*,22µM*,18µM*
O=C(O)c1ccc(N/N=C/C(Br)=C/c2ccccc2)cc1,50µM*,?,2,-3%,?,-34%
COc1cccc(C2=Nn3c(nnc3-c3ccccc3OC)SC2)c1,.,.,.,.,79µM*,.
Cc1[nH]c(=O)[nH]c(=O)c1Sc1ccccc1[N+](=O)[O-],56µM*,21µM*,-10,32%,-12%,-6%
CC(=O)Nc1nnc(-c2c(-c3ccccc3Cl)noc2C)o1,-37%,3%,-2,15%,18µM*,?
CCOC(=O)CN1NC2(CCC(C)CC2)NC1=S (stereo not drawn),25µM*,1%,.,33%,28µM*,?
CC(NC(=O)c1ccccc1Br)c1nnc(SCC(=O)NC2=NCCS2)n1C (stereo not drawn),1%,-14%,-6,-1%,-4%,-9%
CCCc1ccc(-c2cc(N)n[nH]2)cc1,22%,-6%,-4,9%,-27%,79µM*
Cc1ccc(C(=O)c2ccc(C)cc2)cc1,54%,4%,-5,97%,53%,82%
O=C(C(c1ccccc1)c1ccccc1)N1CCN(CCN2C(=O)c3cccc4cccc(c34)C2=O)CC1,-14%,5%,1,-4%,?,-24%
COc1ccc(N=C2C(=O)Nc3ccc(C)c(Br)c32)cc1,11µM*,-17%,13,?,?,6.3µM*
COc1ccccc1NC(=O)CSc1n[nH]c(-c2ccccn2)n1,12%,-2%,-3,23%,3.5µM*,4.5µM*
COc1cccc2sc(N(CCCN(C)C)C(=O)c3ccc(S(=O)(=O)N4CCCc5ccccc54)cc3)nc12,.,-2%,3,-10%,?,40µM*
Oc1ccccc1-c1n[nH]c(=S)n1Cc1ccccc1,2.8µM*,-3%,-21,12%,20µM*,?
O=C(Nc1ccc2c(c1)CCC2)c1cnn2c1NC(c1ccco1)CC2C(F)(F)F (stereo not drawn),-15%[59 µM],27µM*,2,-1%,8%[11.4 µM],9%
Cc1cc(C(=O)N/N=C2\CC(=O)c3ccccc32)c(C)n1-c1ccc(F)cc1,50µM*,-10%,-64*,28%,-4%[11.4 µM],40µM*
Cc1cc(NC(=O)COC(=O)c2cc3c(s2)CCC(C)C3)no1 (stereo not drawn),7%[59 µM],0%,.,27%,-10%,-1%
Cc1cccc(N2CCN(S(=O)(=O)c3ccc4c(c3)CCCN4C(=O)C3CCC3)CC2)c1C,7%[59 µM],-3%,-4,25%,-9%,-18%[57.1 µM]
COc1ccc(N2CCN(C(=O)CN3CCN(C(c4ccccc4)c4ccccc4)CC3)CC2)cc1,?,10%,-2,-73%,25µM*,50µM*
O=C(O)CCCCCNC(=O)C(=O)C1C(=O)Nc2ccccc21 (stereo not drawn),25µM*,?,-2,61%,-4%[11.4 µM],?
CCc1ccccc1NC(=O)CSc1nnc(COc2ccccc2Cl)o1,-31%[59 µM],.,.,36%,3%,-1%
Cc1cccc(NC(=O)c2ccccc2NC(=O)c2ccco2)c1,40µM*,0%,2,26%,-1%,?
CCn1c(C)c(/C=N/Nc2nc3ccccc3s2)c2ccccc21,40µM*,-5%,.,?,32µM*,16µM*
CCc1nccn1S(=O)(=O)c1ccc(C)c(C)c1,45µM*,-9%,6,28%,-14%,8%
